These results are taken from PubChem BioAssay.

The subject of assay [1] is XIP peptide (Xip251-270) binding. Briefly: small-molecule binders of XIP peptide, primary screen, biochemical, small-molecule microarray, fluorescence 635/667 nm, 0.1 µg/mL protein (AID 1182). The note with it: fluorescent protein binding, 635 nm, higher = more signal, called active from +8 up or from −8 down.
The next assay has as its system XIP peptide (Xip251-270). Briefly: small-molecule binders of XIP peptide, primary screen, biochemical, small-molecule microarray, fluorescence 635/667 nm, 0.5 µg/mL protein (AID 1183). As to conditions: small-molecule microarray binding, fluorescence 635 nm; higher = more signal.
The nature of assay [2]: Plasmodium falciparum growth inhibition, primary screen, strain 3D7, DAPI fluorescence, 100 nL (AID 1184).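 Note: parasites grown inside human red blood cells in medium with human serum.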 The note with it: P. falciparum 3D7 growth, 3 d, higher = more signal.
In assay [3] the target is Homeobox protein Hox-A13 (Mus musculus) (UniProt Q62424). Briefly: inhibitors of HoxA13-DNA binding, primary screen, biochemical, fluorescence polarization, labeled oligonucleotide (AID 1185). The note with it: 15 min, higher = more signal, called active from +8 up or from −8 down. For orientation: In fluorescence polarisation assays a small probe gives low polarisation when free and higher when bound to something large.
Homeobox protein Hox-A13 (Mus musculus), sequence (Q62424 whole entry, looked up): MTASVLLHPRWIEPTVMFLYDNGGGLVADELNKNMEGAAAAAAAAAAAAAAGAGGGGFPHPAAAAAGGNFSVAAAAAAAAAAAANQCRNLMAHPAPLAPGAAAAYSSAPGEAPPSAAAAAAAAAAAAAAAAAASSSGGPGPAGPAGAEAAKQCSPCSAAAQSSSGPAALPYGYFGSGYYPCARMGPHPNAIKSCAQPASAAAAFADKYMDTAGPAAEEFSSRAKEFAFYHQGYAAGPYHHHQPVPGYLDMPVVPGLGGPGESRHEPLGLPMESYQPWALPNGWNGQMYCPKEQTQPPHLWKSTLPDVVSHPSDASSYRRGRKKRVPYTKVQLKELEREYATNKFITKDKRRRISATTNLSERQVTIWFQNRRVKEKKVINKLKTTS

Assay [4] can be described thus: inhibitors of hydroxyurea-induced Chk1 phosphorylation, primary screen, imaging, HeLa, phospho-Chk1 antibody, percent positive cells (AID 1186). As to conditions: hydroxyurea-induced phospho-Chk1 immunofluorescence imaging, higher = more signal.
Assay [5] in a line: inhibitors of hydroxyurea-induced Chk1 phosphorylation, primary screen, imaging, HeLa, phospho-Chk1 nuclear intensity (AID 1187). The note with it: hydroxyurea-induced phospho-Chk1 immunofluorescence imaging, higher = more signal.

The source made the active and inactive calls. Unless noted, the rule behind the calls is not given here.

As to `NC(=O)[C@@H]1[C@H]2C(=O)O[C@H](c3ccccc3)[C@H](c3ccccc3)N2[C@H](c2ccc(O)cc2)[C@@]12C(=O)Nc1ccc(C#CC3(O)CCCCCC3)cc12`, the composite z-score is 0.734 (inactive) in assay [1] and 0.458 in the assay with XIP peptide (Xip251-270). Besides, the z-score in assay [2] was 0.907; in assay [3], -3.37 (inactive); in assay [4] it was -0.0527 (inactive); in assay [5], 0.0812 (inactive).
As for `[N-]=[N+]=NCc1ccccc1C[C@]1(C(=O)O)N=C(c2ccc(OCCCO)cc2)O[C@H]1c1ccccc1N=[N+]=[N-]`, the figures for the composite z-score (in assay [1]; in the assay on XIP peptide (Xip251-270)) were 0.525 (inactive) and 0.771, respectively. Moreover, the z-score is -1.57 in assay [2], -3.84 (inactive) in assay [3], -0.1 (inactive) in assay [4] and 0.16 (inactive) in assay [5].
With `CC(=O)N1Cc2ccccc2C[C@@]2(COC(c3ccc(OCCCO)cc3)=N2)C1=O`, the results for the composite z-score (in assay [1]; in the assay with XIP peptide (Xip251-270)) were 1.44 (inactive) and 0.81, respectively. The z-score in assay [2] is -2.28; in assay [3], -3.13 (inactive); in assay [4], -1.01 (inactive); in assay [5], -1.12 (inactive).
Consider `C=CCN1C(=O)[C@@]2(O[C@@H](CCO)[C@H]([Si](C)(C)c3ccc(OC)cc3)[C@H]2C)c2cc(NC(=O)c3ccc(OC)cc3)ccc21`, for which the composite z-score in assay [1] is 0.574 (inactive); in the assay on XIP peptide (Xip251-270) it was 0.208. The z-score was -2.77 in assay [2], -4.58 (inactive) in assay [3], -0.176 (inactive) in assay [4] and 0.416 (inactive) in assay [5].
In the case of `C=CCC(OC(C)=O)[C@@H]1[C@@H](N(Cc2ccc(-c3cccc(C(F)(F)F)c3)o2)C(=O)Cc2ccc(F)cc2)c2cc(OCCCO)ccc2N1C(=O)Cc1ccc(OC)cc1` (some centres not stated), the composite z-score is 0.664 (inactive) in assay [1] and -0.0147 with XIP peptide (Xip251-270). Further, the z-score in assay [2] is -1.61; in assay [3], -1.69 (inactive); in assay [4], 0.0521 (inactive); in assay [5], 0.633 (inactive).
As to `CCCCC(O)C1C=CC2C(=O)N(c3ccccc3)C(=O)C2N1Nc1ccccc1F` (configuration not stated), the values for the composite z-score (in assay [1]; in the assay on XIP peptide (Xip251-270)) were 0.335 (inactive) and 0.744, respectively. The z-score in assay [2] was 1.01; in assay [3], -3.4 (inactive); in assay [4], 0.772 (inactive); in assay [5], -0.0522 (inactive).
Regarding `O=C1[C@H]2C=C(Br)[C@H](C[C@@H]2c2ccccc2)[C@@]12CO2`, the composite z-score in assay [1] is 0.122 (inactive); with XIP peptide (Xip251-270), 0.31. Further, the z-score in assay [2] is -0.391; in assay [3], -1.29 (inactive); in assay [4], -0.155 (inactive); in assay [5], -0.0519 (inactive).
For `C=C[C@H](COC(C)=O)N(C(=O)OC(C)(C)C)S(=O)(=O)c1ccc(Br)cc1`, the figures for the composite z-score (in assay [1]; in the assay on XIP peptide (Xip251-270)) were 0.252 (inactive) and -0.263, respectively. In addition, the z-score in assay [2] was 1.18; in assay [3] it was -2.87 (inactive); in assay [4] it was -0.255 (inactive); in assay [5], 0.0038 (inactive).
Regarding `[N-]=[N+]=Nc1ccccc1C[C@@]1(C(=O)NCCN2CCOCC2)N=C(c2ccc(OCCCO)cc2)O[C@@H]1c1ccccc1`, the composite z-score in assay [1] was 0.58 (inactive); in the assay on XIP peptide (Xip251-270), 0.827. Moreover, the z-score in assay [2] is -2.33; in assay [3] it was -4.23 (inactive); in assay [4] it was -0.785 (inactive); in assay [5] it was -1.11 (inactive).
As for `C[N+](C)(C)CCCCNC(=O)[C@H]1C[C@H]2C(=O)N[C@@H](Cc3ccccc3)C(=O)N2[C@H]1c1ccc(O)cc1`, the composite z-score in assay [1] was 1.17 (inactive); with XIP peptide (Xip251-270) it was -0.229. The z-score in assay [2] was 0.498; in assay [3], -1.49 (inactive); in assay [4] it was 0.671 (inactive); in assay [5] it was 0.345 (inactive).
As to `COc1ccc(COC2OC[C@]3(C)[C@H]4C5=C(CN3C(=O)OC(C)(C)C)[C@H](C)C(CO)C(CO)C5CC[C@@H]24)cc1` (some centres not stated), the composite z-score in assay [1] was -0.188 (inactive); in the assay with XIP peptide (Xip251-270), 0.505. The z-score in assay [2] was -1.04; in assay [3] it was -4.75 (inactive); in assay [4], 0.721 (inactive); in assay [5], 0.353 (inactive).
With `C=C(CCCC)C(=O)CC[C@H](OC(=O)c1cccnc1)c1ccccc1OCCO`, the composite z-score in assay [1] is 0.0328 (inactive); in the assay on XIP peptide (Xip251-270), 0.222. Also, the z-score was -3.02 in assay [2], -5.25 (inactive) in assay [3], -1.12 (inactive) in assay [4] and -0.27 (inactive) in assay [5].
Consider `CC(C)(C)OC(=O)CC[C@@]1(C(=O)NCC(O)CO)N=C(c2ccc(OCCCO)cc2)O[C@@H]1c1ccccc1N=[N+]=[N-]` (some centres not stated), for which the composite z-score in assay [1] is 1.01 (inactive); in the assay on XIP peptide (Xip251-270), 0.795. The z-score in assay [2] is -1.86; in assay [3], -4.43 (inactive); in assay [4], -0.436 (inactive); in assay [5], -0.65 (inactive).
In the case of `CCOC(=O)C[C@H]1[C@H](OC(=O)c2cc3ccccc3oc2=O)[C@@H](NC(=O)C2CCCCC2)c2cc(OCCCO)ccc2N1C(=O)c1ccccc1`, the figures for the composite z-score (in assay [1]; with XIP peptide (Xip251-270)) were -0.194 (inactive) and 0.327, respectively. Also, the z-score is -1.73 in assay [2], -3.06 (inactive) in assay [3], 0.895 (inactive) in assay [4] and 1.11 (inactive) in assay [5].
For `CCOc1cc(C(O)C2C=CC3C(=O)N(c4ccccc4)C(=O)C3N2Nc2ccccc2)ccc1O` (configuration not stated), the composite z-score in assay [1] was 0.497 (inactive); with XIP peptide (Xip251-270), 0.221. Moreover, the z-score in assay [2] is -0.033; in assay [3], -4.03 (inactive); in assay [4] it was -0.516 (inactive); in assay [5] it was -0.835 (inactive).
In the case of `CN1C(=O)C2C=CC(C(O)c3ccc(I)cc3)N(N3CCCCC3)C2C1=O` (configuration not stated), the composite z-score in assay [1] was 0.405 (inactive); with XIP peptide (Xip251-270) it was 0.771. The z-score in assay [2] is -0.378; in assay [3], -4.82 (inactive); in assay [4], 0.151 (inactive); in assay [5], -0.062 (inactive).
With `O=C1OCCC/C=C\[C@H]2OC34C=CCN(Cn5nnc6ccccc65)C(=O)[C@H]3N(CCCCCCO)C(=O)[C@@H]4C12` (some centres not stated), the composite z-score in assay [1] was -0.0221 (inactive); in the assay on XIP peptide (Xip251-270), -0.0976. The z-score in assay [2] is -0.395; in assay [3], -4.38 (inactive); in assay [4] it was -0.471 (inactive); in assay [5], 0.832 (inactive).
`CN1C(=O)C2C=CC(C(O)c3cccs3)N(Nc3ccccc3)C2C1=O` (configuration not stated): the composite z-score in assay [1] was 0.193 (inactive); in the assay with XIP peptide (Xip251-270), 0.356. Further, the z-score in assay [2] is 0.376; in assay [3], -1.14 (inactive); in assay [4], 0.482 (inactive); in assay [5], 0.35 (inactive).
For the compound `C=C(CCCC)/C(=C/C[C@@H](OC(C)=O)c1ccccc1OCCO)c1cnc2ccccc2c1`, the results for the composite z-score (in assay [1]; in the assay with XIP peptide (Xip251-270)) were -0.475 (inactive) and 0.234, respectively. Besides, the z-score in assay [2] was -3.01; in assay [3], -5.06 (inactive); in assay [4], 1.11 (inactive); in assay [5], 0.212 (inactive).
With `COC(=O)[C@@]1(Cc2ccc(F)cc2)[C@H]2c3cc(C(=O)N(C)C)n(Cc4nc5ccccc5[nH]4)c3C[C@H]2CN1C(=O)c1ccccc1`, the composite z-score is 0.642 (inactive) in assay [1] and 0.817 in the assay on XIP peptide (Xip251-270). The z-score in assay [2] was -0.593; in assay [3] it was -3.68 (inactive); in assay [4] it was -0.11 (inactive); in assay [5], -0.0626 (inactive).
Turning to `C=CC[C@@]1(C(=O)N(C)C)N=C(c2ccc(OCCCO)cc2)O[C@@H]1c1ccccc1N=[N+]=[N-]`, the composite z-score in assay [1] is 0.158 (inactive); in the assay with XIP peptide (Xip251-270), 0.888. In addition, the z-score in assay [2] is -2.09; in assay [3], -3.42 (inactive); in assay [4], 0.0664 (inactive); in assay [5] it was 0.157 (inactive).
As for `Cc1ccc(S[C@]2(C(=O)NCCN3CCOCC3)CC(=O)N(Cc3ccccc3Cl)[C@@H]2c2ccc(CO)cc2)cc1`, the composite z-score in assay [1] was -0.255 (inactive); with XIP peptide (Xip251-270), 0.686. The z-score in assay [2] was -1.47; in assay [3], -4.04 (inactive); in assay [4], -0.114 (inactive); in assay [5] it was -0.121 (inactive).
